Assay results from PubChem BioAssay (NCATS).
Values without a mark were called inactive. The source made the active and inactive calls. How the calls were made is not given here.

Test: Immunotoxin (HA22) sensitization/mitigation study. Vehicle arm (PBS) (AID 1159510)
Details: cancer cells viability with PBS vehicle (HA22 study); series mostly up to 46.1 µM; viability (% of control): at the top concentration
Potency means the concentration at half of the fitted maximal effect.

Structure (SMILES) | Potency | viability (% of control) [%]
O=C(Nc1cccc(Cl)c1)Nc1ncc(CCNc2ncnc3ccsc23)s1 | 29.6 µM (active) | –
CCOc1cc(C(=O)Nc2ccc(Cl)c(-c3nc4ccccc4[nH]3)c2)cc(OCC)c1OCC | 14.8 µM (active) | –
COc1cc2c(Oc3ccc4[nH]c(C)cc4c3F)ncnc2cc1OCCCN1CCCC1 | 13.2 µM (active) | –
COc1ccc(C2=N[C@H](c3ccc(Cl)cc3)[C@H](c3ccc(Cl)cc3)N2C(=O)N2CCNC(=O)C2)c(OC(C)C)c1 | 2.64 µM (active) | –
CS(=O)(=O)c1cccc(CNc2nc(Nc3ccc4c(c3)CCC(=O)N4)ncc2C(F)(F)F)c1 | 4.69 µM (active) | –
COc1ccc(CCN2CCN(CCCc3ccccc3)CC2)cc1OC | 23.5 µM (active) | –
NC(CO)(CO)CCc1ccc(Sc2cccc(OCc3ccccc3)c2)cc1Cl | 23.5 µM (active) | –
Cn1c2cc(S(C)=O)sc2c2cnn(Cc3cccc(N)c3)c(=O)c21 (configuration not stated) | – | 118
CN(C)C1CCN(C(=O)c2ccc(NC(=O)Nc3nc(N4CCOCC4)nc(N4CCOCC4)n3)cc2)CC1 | 0.166 µM (active) | –
CC[C@H](Nc1ncnc2nc[nH]c12)c1nc2cccc(F)c2c(=O)n1-c1ccccc1 | 20.9 µM (active) | –
N#Cc1ccc(COC[C@H]2O[C@@H](n3c(NCc4ccc(Cl)c(Cl)c4)nc4c(N)ncnc43)[C@@H](O)[C@@H]2O)cc1 | 23.5 µM (active) | –
C[C@@H]1CN(CC(=O)Nc2ccc3c(c2)Cc2cccc(-c4cc(=O)cc(N5CCOCC5)o4)c2S3)C[C@H](C)O1 | 16.6 µM (active) | –
CC(C)(C)c1cc(C(C)(C)C)c(NC(=O)c2c[nH]c3ccccc3c2=O)cc1O | 16.6 µM (active) | –
CN(C)Cc1ccc(-c2nc3cccc4c3n2CCNC4=O)cc1 | 23.5 µM (active) | –
O=C(Nc1ccccc1-c1cn2c(CN3CCNCC3)csc2n1)c1cnc2ccccc2n1 | 26.4 µM (active) | –
CN1CCN(c2cc(C(=O)Nc3ccc4c(c3)-c3c(c(C(N)=O)nn3-c3ccc(F)cc3)CC4)c(Cl)cn2)CC1 | 26.4 µM (active) | –
COc1cc2nccc(Oc3ccc(NC(=O)Nc4cc(C)on4)c(Cl)c3)c2cc1OC | 18.7 µM (active) | –
CC(=O)c1c(C)c2cnc(Nc3ccc(N4CCNCC4)cn3)nc2n(C2CCCC2)c1=O | 16.6 µM (active) | –
O=C(c1cc(Cc2n[nH]c(=O)c3ccccc23)ccc1F)N1CCN(C(=O)C2CC2)CC1 | 14.8 µM (active) | –

Structure (SMILES) | Potency | viability (% of control) [%]
CCCS(=O)(=O)Nc1ccc(F)c(C(=O)c2c[nH]c3ncc(-c4ccc(Cl)cc4)cc23)c1F | 23.5 µM (active) | –
O=C(c1ccc(Nc2nccc(-c3cc4ccccc4s3)n2)cc1)N1CCC(N2CCCC2)CC1 | 16.6 µM (active) | –
Cc1nn(Cc2ccccc2Cl)c(C)c1CN(C)CC(O)COc1ccc(Cl)cc1 (configuration not stated) | 26.4 µM (active) | –
CCn1c(-c2nonc2N)nc2c(C#CC(C)(C)O)ncc(OC[C@H]3CCCNC3)c21 | 10.5 µM (active) | –
Cc1ccccc1C(C(=O)NC1CCCC1)N(C(=O)Cn1cnc2ccccc21)c1cccc(F)c1 (configuration not stated) | 23.5 µM (active) | –
CC(O)=C(C#N)C(=O)Nc1ccc(C(F)(F)F)cc1 | 16.6 µM (active) | –
Cn1c(=O)c(F)c(Nc2ccc(I)cc2F)c2c(=O)n(C[C@@H](O)CO)cnc21 | 23.5 µM (active) | –
Cc1cccc(-c2nn(C(=S)Nc3ccccc3)cc2-c2ccnc3ccccc23)n1 | 18.7 µM (active) | –
CNC(=O)c1ccc(N2C(=S)N(c3ccc(C#N)c(C(F)(F)F)c3)C(=O)C2(C)C)cc1F | – | 87.8
COc1ccccc1[C@H](c1cccc2ccccc12)[C@@](C)(C#N)C(=O)N1CCC(c2cccc(C(F)(F)F)c2)CC1 | – | 93.8
CCc1cncnc1N1CCN(Cc2nc3ccc(C(F)(F)F)cc3[nH]2)CC1 | 7.43 µM (active) | –
COc1cc(C)c(Sc2cnc(NC(=O)c3ccc(CNC(C)C(C)(C)C)cc3)s2)cc1C(=O)N1CCN(C(C)=O)CC1 (configuration not stated) | 14.8 µM (active) | –
NC(=O)C1CCCc2c1[nH]c1ccc(Cl)cc21 (configuration not stated) | – | 95.3
CCOC(CN1C(=O)[C@](CC(=O)Nc2ccc(C)cc2)(NC(=O)Nc2ccc(C)cc2)c2ccccc21)OCC | 23.5 µM (active) | –
CC(C)(C)c1cc(NC(=O)Nc2ccc(-c3cn4c(n3)sc3cc(OCCN5CCOCC5)ccc34)cc2)no1 | 0.59 µM (active) | –
CCC(=C(c1ccccc1)c1ccc(OCCN(C)C)cc1)c1ccccc1 | 23.5 µM (active) | –
CCC[C@H](NC(=O)C(C#N)=Cc1cccc(Br)n1)c1ccccc1 | 1.05 µM (active) | –
CC(C)OC(=O)C1=CN(C(=O)c2ccc(F)c(F)c2)CC(C)(C)c2c1[nH]c1ccccc21 | 2.96 µM (active) | –
